53 compounds from PubChem BioAssay AID584 (National Center for Advancing Translational Sciences (NCATS), 2007) can be followed below.

In all, about 71,000 compounds went through this assay and about 65 (0.09%) were called active. Many of the other results were omitted from the sample, so actives are more common in it than they were. Values without a mark were called inactive. Calls come from the whole dose curve; as a rule, active = well fitted curve in the direction sought with a large enough effect; inconclusive = small, poorly fitted or top-dose-only effect; inactive = flat fitted curve, though single readings scatter.
% is set by controls: 0 for no effect and ±100 for the full control effect.

Chain of Beta-lactamase (Escherichia coli (strain K12)) (P00811 whole entry, looked up): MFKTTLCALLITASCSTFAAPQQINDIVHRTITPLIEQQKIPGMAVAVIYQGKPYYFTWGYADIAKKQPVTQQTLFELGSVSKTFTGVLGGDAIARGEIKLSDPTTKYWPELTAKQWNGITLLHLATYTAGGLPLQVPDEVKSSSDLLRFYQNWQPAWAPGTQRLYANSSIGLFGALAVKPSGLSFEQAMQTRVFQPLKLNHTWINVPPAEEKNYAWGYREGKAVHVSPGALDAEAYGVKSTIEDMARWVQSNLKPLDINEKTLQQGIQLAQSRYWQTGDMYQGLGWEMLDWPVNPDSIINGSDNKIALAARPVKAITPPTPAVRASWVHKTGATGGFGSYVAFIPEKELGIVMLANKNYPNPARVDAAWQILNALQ

This assay concerns the target Beta-lactamase (Escherichia coli (strain K12)) (UniProt P00811). The assay can be described thus: Promiscuous and Specific Inhibitors of AmpC Beta-Lactamase (assay with detergent). The settings on record: purified AmpC, nitrocefin hydrolysis with detergent; series mostly up to 28.7 µM; activity change, negative = inhibition: at the top concentration. As for the experimental part: NIH Molecular Libraries Screening Centers Network [MLSCN]
NIH Chemical Genomics Center [NCGC]
PI Name: Shoichet, Brian K.
This aggregation profiling approach exploits the sensitivity of aggregate formation to detergent. Inhibition of b-lactamase is measured in the presence and absence of 0.01% Triton X-100. This particular assay had the prescence of 0.01% Triton X-100. See Pubchem assay "Promiscuous and Specific Inhibitors of AmpC Beta-Lactamase (assay without detergent)" for related screen. Compounds that inhibit only in the absence of detergent are considered likely promiscuous aggregators.
A screen of 1,030 compounds was performed in Brian Shoichet's lab in 96-well format. AmpC activity was measured by following the absorbance at 480 nm. Nitrocefin is a chromogenic substrate: while nitrocefin is yellow (lmax 390 nm), the product of its hydrolysis is red (lmax 486 nm, 17,000 M-1). AmpC beta lactamase was provided by Brian Shoichet and Brian Feng, UCSF.
NCGC Assay Protocol Summary:
20 mM phosphate buffer, pH 7.0
Triton X-100: No Detergent screen: 0.0001%, Detergent screen: 0.01%.
Buffer in columns 3 and 4 as negative control (no enzyme).
5.3 nM AmpC in columns 1, 2, 5-48. Titration of UCSF compound 9 control (from 10 mM, then 1:2) pin-transferred to column 2. Column 1 is neutral (100% activity).
Six uL of reagents were dispensed to 1536-well Greiner black clear bottom plates. Compounds and controls (23 nL) were transferred via Kalypsys PinTool. The plates were incubated for 15 min at room temperature, and then 2 uL of 800 uM solution of nitrocefin was added to start the reaction. The plates were immediately transferred to and read every 20 seconds for 4 min on ViewLux (Perkin-Elmer) High-throughput CCD imager using 480 nm absorbance protocol. During dispense, reagent bottles were kept submerged into 4 deg C water bath.
Keywords: NIH Roadmap, MLSCN, MLI, MLSMR, qHTS, NCGC, AmpC Beta-Lactamase, Aggregation
As for `CCOC(=O)c1sc(=S)n2c1[nH]c(=O)c1ccc(C(=O)OC)cc12`, the “activity change, negative = inhibition” value is 30.9%. The value for `COc1cc(Br)cc(/C=N/c2ncn[nH]2)c1O` was -0.505%; that for `O=C1c2oc3ccc(Br)cc3c(=O)c2C(c2cccc(F)c2)N1CCO` (stereo not drawn) was -4.42%. With `COCCCNC(=O)c1ccc(CNS(=O)(=O)c2ccc(NC(C)=O)cc2)cc1`, the “activity change, negative = inhibition” value is 0.576%. The value for `O=C(O)Cc1ccc(-c2ccccc2)cc1` was 1% [at 12.8 µM]; that for `COC(=O)c1nc(NC(=O)c2ccc(Cl)cc2)n[nH]1` was 1.67%; that for `O=C(c1ccco1)N1CCC[C@@]2(CCN(Cc3nccs3)C2)C1` was -4.4%. The same measure for `COc1cccc2sc(Nc3nc(C)c(C(C)=O)s3)nc12`: -2.42%; for `Cc1ccc(CNC(=O)CN2CCN(Cc3ccc(Cl)cc3)C2=O)cc1`: -1.23%. The value for `COc1ccccc1CN1CC2(CCN(S(=O)(=O)c3ccccc3)CC2)C1` was -1%; that for `COc1ccc(OCC(=O)N2CCN(C(=O)c3cccs3)CC2)cc1` was -6.48%; that for `COC(=O)[C@@]1(Cc2ccc(OC)cc2)[C@H]2c3cc(C(=O)N4CCCC4)n(Cc4ccc(C(F)(F)F)nc4)c3C[C@H]2CN1C(=O)c1ccccc1` was -0.9%.

For the compound `COc1cccc(NC(=O)c2ccccc2SC)c1`, the “activity change, negative = inhibition” value was -2.07%. The value for `CC(C)c1cc(C(=O)O)on1` was -6.27%. The value for `CC(C)(C)C(=O)CCN1C(=O)C2(OCCO2)c2ccccc21` was -1.15%; that for `Cn1cccc1C1(C(F)(F)F)NCCNC1=O` (stereo not drawn) was -0.082%.

For `CCNC(=O)N1CCNC(=O)C1CC(=O)Nc1ccc(C(=O)OCC)cc1` (stereo not drawn), the “activity change, negative = inhibition” value was -4.34%.

For the compound `CCOC(=O)C(C(=O)OCC)C(C#N)c1ccccc1` (stereo not drawn), the “activity change, negative = inhibition” value was 14.3%. The value for `C[C@H]1O[C@@H](CC(=O)O)Cc2c1c(O)c1c(O)cc(-c3cc(=O)c4c(=O)c5c(c(=O)c=4c3=O)C[C@H](CC(=O)O)O[C@@H]5C)c(O)c1c2O` was -3.2% [at 5.75 µM]. The value for `COc1ccc(-c2nc3cnc(N(C)C)nc3n(Cc3cccs3)c2=O)cc1` was -2.8%; that for `CCCCOc1ccc(Cl)cc1CSc1nncn1N` was -1.71%; that for `COc1ccccc1CNc1ncnc2ccc(-c3c(C)noc3C)cc12` was 10.9%.

For `CC(=NCc1ccco1)C1=C(O)c2ccccc2C1=O`, the “activity change, negative = inhibition” value is 4.06%.

In the case of `CCOc1ccc(OCC)c(NC(=O)CSc2nnc(Cn3cnc4ccccc43)n2C)c1`, the “activity change, negative = inhibition” value was -2.84%. The same measure for `Cn1nc(-c2ccc(Cl)cc2)c2cc(C(=O)NCc3ccco3)sc21`: 12.3%; for `CC(=O)N1CCc2cc(S(=O)(=O)Nc3ccccc3N3CCN(C)CC3)ccc21`: 11.9%; for `Cc1ccn2cc(-c3nonc3C)cc2c1`: 13.7%. The same measure for `CC(=O)N1[C@H](C)C=C[C@]1(Cc1ccccc1)C(=O)NCc1ccccn1`: 13.8%; for `O=C(C(NS(=O)(=O)c1cccc2nsnc12)c1ccccc1)N1CCN(c2ccccn2)CC1` (stereo not drawn): -0.797%.

Regarding `COc1ccc(CCN2CNc3c(c(=O)n(C)c(=O)n3C)C2)cc1OC`, the “activity change, negative = inhibition” value is -3.65%. The value for `c1csc(CN2CCN(Cc3cccs3)C2c2cccs2)c1` was 3.14%.

On to `Nc1nonc1-c1noc(-c2ccc(Br)o2)n1`, for which the “activity change, negative = inhibition” value is -1.42%. Consider `COC(=O)c1ccc(NC(=O)CSc2nnc(-c3ccncc3)n2C)cc1`, for which the “activity change, negative = inhibition” value is 12.1%. On to `CCOC(=O)c1nnn(-c2nc(OC)nc(N(C)C)n2)c1-c1ccccc1`, for which the “activity change, negative = inhibition” value is -6.24%. The same measure for `O=C(CSc1nnc(-c2ccco2)o1)NCC(=O)c1ccccc1`: -2.2%. The same measure for `Cc1ccc2cc3cc(C(=O)N4CCCCCC4)oc3nc2c1`: -1.31%; for `O=C1c2oc3ccccc3c(=O)c2C(c2cccc(O)c2)N1c1ccccn1` (stereo not drawn): 9.36%. For the compound `CCCn1c(SCC(N)=O)nnc1C(C)C`, the “activity change, negative = inhibition” value is -2.16%.

As for `COc1ccc(CCNc2ncnc3nc[nH]c23)cc1OC`, the “activity change, negative = inhibition” value was 5.99%. On to `c1ccc2nc(C3=NCCN3)cnc2c1`, for which the “activity change, negative = inhibition” value was -0.2%.

On to `O=C(CCCn1c(=O)oc2ccccc21)Nc1cccnc1`, for which the “activity change, negative = inhibition” value is -2.89%. As to `CCCCOc1ccc(C(=O)NCc2ccco2)cc1`, the “activity change, negative = inhibition” value is 8.19%.

On to `Clc1ccc(CSc2nnc([C@@H]3CCCN3)o2)cc1`, for which the “activity change, negative = inhibition” value was -2.42%. `CCN(CC(=O)NC(C)C)C(=O)CCNC(=O)c1ccc(Cl)cc1`: the “activity change, negative = inhibition” value was -4.89%.

With `CCOC(=O)c1ccc(N2C(=O)CC(N3CCC(C(=O)OCC)CC3)C2=O)cc1` (stereo not drawn), the “activity change, negative = inhibition” value is 6.93%. With `Fc1ccccc1CCNc1nnnn1-c1ccccc1`, the “activity change, negative = inhibition” value is -2.77%.

For `CCn1c(=O)cc(SCC(=O)NCc2ccc3c(c2)OCO3)c2ccccc21`, the “activity change, negative = inhibition” value was 2.33%. The value for `COc1ccccc1-c1nc(C(F)(F)F)c(OC)o1` was -3.4%; that for `COc1cc(C2C(C#N)=C(C)NC3=C2C(=O)CC(C)(C)C3)ccc1O` (stereo not drawn) was -0.562%; that for `O=C(CSc1nc2ccccc2o1)N1CCN(c2ccc(Cl)cc2)CC1` was -1.31%. As for `COc1cc(C2C(C(=O)Nc3ccc(F)cc3)=C(C)Nc3nc(CCCO)nn32)cc(OC)c1OC` (stereo not drawn), the “activity change, negative = inhibition” value is 9.75%.

Regarding `O=C(C1CCC(C(=O)N2CCCC2)CC1)N1CCCC1` (stereo not drawn), the “activity change, negative = inhibition” value is -2.96%. The same measure for `O=C(CCCCn1c(=O)[nH]c2ccccc2c1=O)NCc1ccc2c(c1)OCO2`: 14.5%.
